# According to PubChem BioAssay AID588727 (Southern Research Specialized Biocontainment Screening …, 2011):
# Out of some 350,000 compounds screened, about 450 (0.13%) were called active. No rule for the calls is given here. A selection follows. Results with a measured potency or affinity are listed apart.
# Experiment: inhibitors of VEEV TC-83 cytopathic effect, confirmation, Vero cells (AID 588727)
# Conditions: VEEV TC-83 cytopathic effect inhibition, at 20 µM
# [1] = stronger effect = higher value unless noted
# [2] = measured here: 10K pilot screen inhibition, stronger effect = higher value
structure (smiles),measurement,setting,value
O=C(CCC1CCCN(C(=O)CCN2CCCCC2=O)C1)NCc1ccccc1F (stereo not given),inhibition,[1],"0.405% [measured here: 10K pilot screen inhibition, stronger effect = higher value]"
same,outcome,[1],inactive
C=CCN1C(=O)c2ccc(C(=O)NCCc3ccc(OC)c(OC)c3)cc2C1=O,inhibition,[1],0.34% (inactive)
CC1CCCCC1NC(=O)COCc1cc(-c2cccs2)on1 (stereo not given),inhibition,[1],inactive
Cc1cc(C(=O)Cn2nnc3ccccc3c2=O)c(C)n1-c1c(C)n(C)n(-c2ccccc2)c1=O,inhibition,[1],inactive
COc1ccc(-n2c(C)cc(C(=O)Cn3nnc4ccccc4c3=O)c2C)cc1,inhibition,[1],1.42% (inactive)
CC1Sc2ccc(S(=O)(=O)CCC(=O)N3CCCC3)cc2NC1=O (stereo not given),inhibition,[1],2.36% (inactive)
O=C(CSc1nc(-c2ccccc2Cl)ns1)c1ccc(Cl)cc1,inhibition,[1],1.15% (inactive)
COC(=O)c1ccc(N/C(=N/S(=O)(=O)c2ccccc2)c2ccccc2)cc1,inhibition,[1],1.58% (inactive)
CCC(C)N=Cc1c(Nc2ccccc2)nc2c(C)cccn2c1=O (stereo not given),inhibition,[1],inactive
CCCC[C@H]1COCCS(=O)(=O)N1Cc1cccc([N+](=O)[O-])c1,inhibition,[1],inactive
O=C(NCc1cccnc1)/C(=C\c1ccc(-c2ccc(Cl)c(Cl)c2)o1)S(=O)(=O)c1ccccc1,inhibition,[1],0.29% (inactive)
O=C(NCc1cccnc1)/C(=C/c1ccc(-c2cccc(Cl)c2)o1)S(=O)(=O)c1ccccc1,inhibition,[1],9.73% (inactive)
O=C(CCNC(=O)c1ccccc1)NC1CCCc2ccccc21 (stereo not given),inhibition,[1],inactive
O=C(NC1CCCc2ccccc21)c1ccc(Br)cc1 (stereo not given),inhibition,[1],0.82% (inactive)
O=C(CCNC(=O)c1ccc([N+](=O)[O-])cc1)NC1CCCc2ccccc21 (stereo not given),inhibition,[1],9.16% (inactive)
O=C(Cc1ccc(Br)cc1)NC1CCCc2ccccc21 (stereo not given),inhibition,[1],3.28% (inactive)
CC(SCC(=O)Nc1ccccc1Br)c1nc2ccccc2c(=O)[nH]1 (stereo not given),inhibition,[1],inactive
CCCOc1ccc(C(=O)Nc2cc(S(=O)(=O)N3CCOCC3)ccc2N2CCOCC2)cc1,inhibition,[1],6.81% (inactive)
CC(=O)c1ccc(S(=O)(=O)N2CCN(C(=O)c3ccc(-n4nc(C)c(Cl)c4C)cc3)CC2)cc1,inhibition,[1],2.19% (inactive)
O=[N+]([O-])c1cccc(/C=C/c2ccncc2)c1,inhibition,[1],inactive
O=[N+]([O-])c1cccc(/C=C/c2ccccn2)c1,inhibition,[1],0.25% (inactive)
O=C(CCNS(=O)(=O)c1cccc(Cl)c1)OCC(=O)N1CCN(C(=O)c2ccco2)CC1,inhibition,[1],0.85% (inactive)
O=C(CC1SC(N2CCOCC2)=NC1=O)Nc1ccccc1Cl (stereo not given),inhibition,[1],2.68% (inactive)
C=CCN1C(c2ccc(Br)cc2)=CS/C1=C(\C#N)c1nnc(N2CCOCC2)n1-c1ccccc1,inhibition,[1],11.4% (inactive)
O=C1N/C(=N\c2ccccn2)SC1Cc1ccccc1Cl (stereo not given),inhibition,[1],4.16% (inactive)
Cc1ccccc1CC1SC(N)=NC1=O (stereo not given),inhibition,[1],1.28% (inactive)
CC(=O)/C(C#N)=C1\NC(=O)C(Cc2cc(Cl)ccc2Cl)S1 (stereo not given),inhibition,[1],3.03% (inactive)
Cc1ccccc1CC1SC(N=C(N)N)=NC1=O (stereo not given),inhibition,[1],1.59% (inactive)
O=c1c2ccccc2nc(-c2ccco2)n1-c1nc2ccccc2s1,inhibition,[1],1.81% (inactive)
FC(F)Oc1ccc(NC(=S)N2CCc3ccccc32)cc1,inhibition,[1],0.39% (inactive)
Cc1ccccc1C(=O)N1CCC(C(=O)Nc2sccc2C(N)=O)CC1,inhibition,[1],2.51% (inactive)
CN(Cc1ccc(O)cc1)C1CCCCC1,inhibition,[1],1.27% (inactive)
OCC1(CCOc2ccccc2)CCN(Cc2cn[nH]c2-c2ccc(F)cc2)CC1,inhibition,[1],2.7% (inactive)
OCC1(CCOc2ccccc2)CCN(Cc2ccncc2)CC1,inhibition,[1],0.23% (inactive)
C=CCOc1ccc(C=Nc2ccc(Cl)cc2)c(O)c1,inhibition,[1],0.47% (inactive)
Cc1c(C(=O)N(C)CCn2ccnc2C)oc2c(F)cccc12,inhibition,[1],1.03% (inactive)
CCN(CC)C(=O)c1sc(NC(=O)c2ccoc2C)c(C(=O)OC)c1C,inhibition,[1],1.79% (inactive)
O=C(NCCN1CCOCC1)c1ccc(/C=C2\Sc3ccccc3N(Cc3ccccc3F)C2=O)cc1,inhibition,[1],10.8% (inactive)
CN1CCN(CCCNC(=O)c2ccc(/C=C3\Oc4ccccc4N(Cc4ccccc4F)C3=O)cc2)CC1,inhibition,[1],13.6% (inactive)
COc1ccccc1N1CCN(C(=S)Nc2ccccc2)CC1,inhibition,[1],1.3% (inactive)
CC(C)Oc1ccc(Cl)cc1Nc1nc(NCCO)nc(N2CCCC2)n1,inhibition,stronger effect = higher value,4.93% (inactive)
same,inhibition,[2],4.53%
Cc1ccc(NC(=O)CN2C(=O)NC3(CCCc4ccccc43)C2=O)c([N+](=O)[O-])c1 (stereo not given),inhibition,[1],1.12% (inactive)
Cc1ccccc1NS(=O)(=O)c1nnc(NC(=O)c2ccccc2F)s1,inhibition,stronger effect = higher value,1.96% (inactive)
same,inhibition,[2],3.31%
C(=C\c1ccncc1)/c1ccccc1,inhibition,[1],0.98% (inactive)
CC1(C)CC(=O)C=C(/C=C/c2ccccc2)C1,inhibition,[1],0.62% (inactive)
Cc1ccnc(SCc2cc(=O)c(OC(=O)c3cc([N+](=O)[O-])ccc3Cl)co2)n1,inhibition,[1],0.24% (inactive)
CCOC(=O)c1sc(=S)sc1SCc1cccc(C(F)(F)F)c1,inhibition,[1],inactive
O=S1(=O)C=C(SCc2ccc(F)cc2)Nc2ccccc21,inhibition,[1],inactive
CCCc1c(C(=O)Nc2ccc(F)cc2F)cnn1-c1ccccc1,inhibition,[1],inactive
CCCc1c(C(=O)Nc2ccc(F)cc2)cnn1-c1ccccc1,inhibition,[1],7.43% (inactive)
CCCc1c(C(=O)NNc2cccc(Cl)c2)cnn1-c1ccccc1,inhibition,[1],2.24% (inactive)
CCCc1c(NC(=O)Nc2ccc(F)cc2)cnn1-c1ccc(Cl)cc1,inhibition,[1],3.23% (inactive)
CC(Sc1nc2ncc(Cl)cc2[nH]1)C(=O)c1c(N)n(C)c(=O)n(C)c1=O (stereo not given),inhibition,[1],10.7% (inactive)
Cn1ncc2c(=O)[nH]cnc21,inhibition,[1],0.51% (inactive)
CC(=O)Nc1ccc(S(=O)(=O)N(C)CC(=O)OCC(=O)N(CC(C)C)C2CCS(=O)(=O)C2)cc1 (stereo not given),inhibition,[1],6.9% (inactive)
COc1ccc(NC(=O)CN(C)C(=O)c2cn(-c3ccccc3)nc2-c2cccnc2)cc1,inhibition,[1],6.98% (inactive)
CSCCC(NS(=O)(=O)c1ccc(Cl)cc1)C(=O)OCC(=O)NC12CC3CC(CC(C3)C1)C2 (stereo not given),inhibition,[1],2.38% (inactive)
O=C1Nc2ccccc2C1(O)c1ccccc1O (stereo not given),inhibition,[1],0.23% (inactive)
COc1cc2c(O)c3c(c(-c4ccc5c(c4)OCO5)c2cc1OC)C(=O)OC3,inhibition,[1],8.81% (inactive)
COc1c(NC(C)=O)c2c(c([N+](=O)[O-])c1OC)C(=O)OC2,inhibition,[1],0.9% (inactive)
O=S(=O)(NCc1ccccc1Cl)c1ccc(-n2cnnn2)cc1,inhibition,[1],1.99% (inactive)
C=CCNC(=S)NNC(=O)c1ccc(OCCC)cc1,inhibition,[1],1.27% (inactive)
CCCOc1ccc(C(=O)NNC(=S)NC(=O)c2ccccc2)cc1,inhibition,[1],7.4% (inactive)
CCCCC(=O)NC(=S)NNC(=O)c1ccc(OC)cc1,inhibition,[1],11% (inactive)
CCC(=O)NC(=S)NNC(=O)c1ccc(OC)cc1,inhibition,[1],3.83% (inactive)
CCCn1c(N)c(C(=O)CSc2nnc(N)s2)c(=O)[nH]c1=O,inhibition,[1],8.01% (inactive)
CCC1(CC)NC(=O)N(CC(=O)Nc2ccc(C)cc2C)C1=O,inhibition,[1],1.89% (inactive)
Cc1cn([C@H]2C[C@H](O)[C@@H](CNC(=O)[C@@H]3CCCN3Cc3ccccc3)O2)c(=O)[nH]c1=O,inhibition,[1],1.26% (inactive)
COCC(=O)N1CCCC(C(=O)c2ccc(-c3ccccc3)c(F)c2)C1 (stereo not given),inhibition,[1],3.71% (inactive)
COc1cc(OC)c(OC)cc1/C=C/C(=O)c1ccc(NS(=O)(=O)c2ccc(C)cc2)cc1,inhibition,[1],6.43% (inactive)
COc1cc(/C=C/C(=O)c2ccc(NS(=O)(=O)c3ccc(C)cc3)cc2)ccc1OC(F)F,inhibition,[1],42.9% (inactive)
COCCNC(=O)CCCn1c(=O)c2cc(OC)c(OC)cc2n(CC(=O)Nc2ccccc2OC)c1=O,inhibition,[1],1.37% (inactive)
O=C(CCc1ccccc1)N1CCN(c2ccc(Cl)cc2)CC1,inhibition,[1],0.61% (inactive)
CCCCN(CC)CCNC(=O)c1ccc2c(Cl)c3c(nc2c1)CCC3,inhibition,[1],inactive
CCCN(CCC)CCCNC(=O)c1ccc2c(Cl)c3c(nc2c1)CCC3,inhibition,[1],inactive
COc1cc2cc(C(=O)N/N=C/c3ccc(F)cc3)[nH]c2cc1OC,inhibition,[1],2.5% (inactive)
CCN1CCN(c2cc(C)c3cc(NC(=S)N4CCN(c5ccc(F)cc5)CC4)ccc3n2)CC1,inhibition,[1],0.9% (inactive)
Cc1nn(Cc2cccc(C(=O)O)c2)c(C)c1[N+](=O)[O-],inhibition,[1],1.46% (inactive)
O=c1c2ccccc2nc2n1C(CSc1ccccc1)CS2 (stereo not given),inhibition,[1],1% (inactive)
O=C(Nc1ccccc1SCC1CSc2nc3ccccc3c(=O)n21)c1ccccc1Cl (stereo not given),inhibition,[1],13.7% (inactive)
Nc1ccccc1SCC1CSc2nc3ccccc3c(=O)n21 (stereo not given),inhibition,[1],1.18% (inactive)
O=C(Nc1ccccc1SCC1CSc2nc3ccccc3c(=O)n21)c1ccccc1 (stereo not given),inhibition,[1],7.04% (inactive)
CC(NC(=O)Cn1c(=O)[nH]c2ccsc2c1=O)C12CC3CC(CC(C3)C1)C2 (stereo not given),inhibition,[1],4.05% (inactive)
O=C(N/N=C/c1ccc(F)cc1)c1cc(-c2ccc3c(c2)OCO3)n[nH]1,inhibition,[1],3.22% (inactive)
CN(CC(=O)Nc1ccc(F)cc1)C(=O)COC(=O)/C=C/c1ccccc1[N+](=O)[O-],inhibition,[1],5.33% (inactive)
COc1ccc(/C=N/Nc2nonc2N)cc1,inhibition,[1],0.29% (inactive)
COc1ccc(C2c3c(ncn(CCN4CCOCC4)c3=N)Oc3ccc4ccccc4c32)cc1OC (stereo not given),inhibition,[1],1.27% (inactive)
COc1ccc(C2c3c(ncn(CCCO)c3=N)Oc3ccc4ccccc4c32)cc1OC (stereo not given),inhibition,[1],4.99% (inactive)
Cc1ccc2sc(NNC(=O)C3=COCCO3)nc2c1C,inhibition,[1],2.26% (inactive)
CN(C)/C=C/C(=O)c1ccccc1OCc1cnc(Cl)s1,inhibition,[1],inactive
CC(C)(C)OC(=O)[C@H](Cc1ccccc1)NC(=O)c1nc[nH]c1C(=O)N1CCN(c2ccccc2)CC1,inhibition,[1],5.56% (inactive)
CC(C)(C)OC(=O)N1CCN(C(=O)c2[nH]cnc2C(=O)N[C@@H](Cc2ccccc2)C(=O)OCc2ccccc2)CC1,inhibition,[1],2.09% (inactive)
